Test in all cases: NCI-60 one-dose screen, 48 h (100 = growth as untreated, 0 = no growth, -100 = all killed)
What all share (conditions): 10 µM unless noted

The test system of test [1] is HCT-15 colon.
The test system of test [2] is HT29 colon.
The test system of test [3] is SNB-75 CNS.
For test [4], the system named is SNB-19 CNS.
Test [5] has as its system U251 CNS.
Test [6] deals with PC-3 prostate.
Test [7] relates to UACC-62 melanoma.
Test [8] deals with LOX IMVI melanoma.
Test [9] concerns SK-MEL-28 melanoma.
Test [10] has as its system SK-MEL-2 melanoma.
Test [11] has as its system EKVX NSCLC.
Test [12] has as its system SN12C renal.
The test system of test [13] is UO-31 renal.
For test [14], the system named is TK-10 renal.
The subject of test [15] is ACHN renal.
Test [16] deals with CAKI-1 renal.
Test [17] has as its system A498 renal.
In test [18] the test system is CCRF-CEM leukemia.
Test [19] relates to MOLT-4 leukemia.

This is part of a sample that, as a whole, favours compounds with a hit. Of some 83,000 tested, about 20% had one in any assay.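 Cell lines were cultured in 96-well plates, exposed to a single compound concentration, and assessed for percent growth 48 hours later.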 Unmarked numbers belong to inactive results. Calls of active or inactive are those of the source. The calls were made as follows: active = growth percent below 10; inactive = the rest.

As to `COc1ccc(/C=N/NC(=O)CSc2nc(-c3cnccn3)cc(-c3cccs3)c2C#N)cc1`, the growth in test [1] was 87.3%; in [2], 8.86% (active); in test [3] it was 77.3%; in [4] it was 57.8%; in test [5], 68.1%; in test [6], 72.9%. For the same molecule, the growth in [7] was 59.4%; in test [8], 45.7%; in test [9], 77%; in [10], 89%; in [11], 78.2%; in [12], 64%. Besides, the growth in [13] was 101%; in test [14], 98.7%; in test [15], 74%; in test [16] it was 48.3%; in test [17], 79%; in test [18], 86.1%. Also, the growth in test [19] was 73.8%.
Regarding `O=C(/C=C/C=C/c1csc(Br)n1)NO`, the growth in test [1] was 94.5%; in [2], 94.5%; in test [3], 75.6%; in test [4], 94.4%; in [5] it was 98.6%; in [6], 84.8%. The growth in test [7] is 84.8%; in [8] it was -31.7% (active); in test [9], 102%; in [10], 109%; in [12], 95.1%; in test [13], 71.9%. Further, the growth was 86.6% in test [14]; 92.6% in test [15]; 83.9% in test [16]; 92.8% in test [17]; 43.1% in [18]; 75.3% in [19].
In the case of `CCOC(=O)c1ccc(NC2=C(Cl)C(=O)c3nc(C)ccc3C2=O)cc1`, the growth is -48.5% (active) in [1]; 71.5% in test [2]; 70.1% in test [3]; 68.1% in test [4]; 63.8% in test [5]; 48% in test [6]. The growth in test [7] was 55.5%; in [8], 0.747% (active); in test [9], 55.2%; in test [10], 78.2%; in [11], 68.4%; in test [12] it was 75.8%. For the same molecule, the growth is 2.37% (active) in [13]; 99.4% in test [14]; -9.88% (active) in test [15]; 75.4% in test [16]; 68.3% in test [17]; 6.88% (active) in [18]. The growth in [19] is 16.3%.
As to `COc1ccc(NC(=O)CCCCCCNC(=O)C(O)(O)C(F)(F)F)cc1`, the growth in test [1] was 67.7%; in test [2] it was 23.1%; in test [3], 60.2%; in test [4] it was 66.8%; in [5] it was 39.7%; in test [6], 52.7%. Moreover, the growth in test [7] was 17.4%; in [8] it was 35.2%; in test [9], 40%; in test [10] it was 12.7%; in test [11], 61.7%; in test [12], 59.9%. For the same molecule, the growth in test [13] is 37.7%; in test [14] it was 6.59% (active); in test [15] it was 20.2%; in test [16], 26%; in test [17], 41.8%; in test [18], 26.2%. For the same molecule, the growth in [19] is 21%.
For the molecule `O=C(CSc1nc2ccccc2c(=O)n1-c1ccccc1)N/N=C/c1ccc(Oc2ccc(Br)cc2)cc1`, the growth is 63.7% in test [1]; 38.2% in test [2]; 57.8% in [3]; 39.9% in test [4]; 21.5% in test [5]; 71.8% in [6]. Moreover, the growth was 68.8% in test [7]; 21% in test [8]; 70.9% in test [9]; 93% in [10]; 60.7% in [11]; 91.5% in test [13]. In addition, the growth is 101% in test [14]; 91.4% in test [15]; 70.8% in test [16]; 82.3% in test [17]; 56.9% in [18]; 55.5% in test [19].
In the case of `Cc1[nH]c(C(=O)Nc2ccc(C(N)=O)cc2N2CCOC(C)C2)c(Cl)c1Cl` (stereo not drawn), the growth in test [1] is 93.7%; in test [2], 118%; in [3] it was 62.3%; in [4] it was 92.7%; in [5], 98.6%; in test [6], 96.7%. Besides, the growth in [7] was 91.1%; in test [8], 94%; in test [9], 108%; in test [10] it was 104%; in test [11], 93.1%; in test [12], 96.4%. Moreover, the growth in test [13] is 82.6%; in test [14] it was 100%; in [15] it was 88.4%; in test [16], 98.4%; in test [17], 72.4%; in test [18] it was 99.5%. Also, in [19], the growth is 96.4%.
`CC(=O)Nc1nc(C)c(-c2csc(Nc3ccccc3)n2)s1`: the growth in test [1] is 16.4%; in test [2] it was 28.7%; in test [3] it was 38.3%; in [4], 35.8%; in [5] it was 40.8%; in test [6], 31.8%. Besides, the growth is 21.4% in test [7]; 21.4% in test [8]; 38.1% in test [9]; 18.8% in [10]; -0.417% (active) in test [11]; 24.4% in [12]. Also, the growth in test [13] was 10.9%; in test [14] it was 31.4%; in test [15], 17.2%; in test [16], 28.6%; in [18], 27.1%; in [19] it was 16.6%.
On to `COc1cc2oc(-c3cccc(NC(=O)[C@@H](N)C(C)C)c3)cc(=O)c2c(OC)c1OC`, for which the growth in [1] is 97.9%; in [2] it was 107%; in test [3] it was 124%; in test [4] it was 95.4%; in test [5] it was 92.3%; in [6], 106%. Also, the growth in [7] is 91.3%; in [8], 94.4%; in [9], 111%; in test [10] it was 102%; in test [11], 98.4%; in test [13], 76.3%. The growth in test [14] is 97.7%; in test [15] it was 100%; in test [16], 91.1%; in [17], 95.7%; in test [18], 97.9%; in test [19], 99.9%.

The record behind these values is PubChem BioAssay (NCI).
